These results are taken from PubChem BioAssay (NCI).

Holding throughout (assay): NCI-60 one-dose screen, 48 h (100 = growth as untreated, 0 = no growth, -100 = all killed)
The subject of assay [1] is NCI-H23 lung. The settings on record: 10 µM unless noted.
For assay [2], the system named is NCI-H226 lung. The settings on record: 10 µM unless noted.
Assay [3] deals with NCI-H322M lung. The settings on record: 10 µM unless noted.
Assay [4] concerns HOP-62 NSCLC. The settings on record: 10 µM unless noted.
Assay [5] relates to NCI-H460 lung. The settings on record: 10 µM unless noted.
The test system of assay [6] is HOP-92 NSCLC. The settings on record: 10 µM unless noted.
In assay [7] the test system is NCI-H522 lung. The settings on record: 10 µM.
For assay [8], the system named is 786-0 renal. The settings on record: 10 µM unless noted.
The test system of assay [9] is COLO 205 colon. The settings on record: 10 µM unless noted.
Assay [10] relates to K-562 leukemia. The settings on record: 10 µM unless noted.
Assay [11] concerns MALME-3M melanoma. The settings on record: 10 µM unless noted.
For assay [12], the system named is MDA-MB-231 breast. The settings on record: 10 µM unless noted.
Assay [13] concerns SF-268 CNS. The settings on record: 10 µM unless noted.
In assay [14] the test system is SF-295 CNS. The settings on record: 10 µM unless noted.
The test system of assay [15] is SF-539 CNS. The settings on record: 10 µM unless noted.
For assay [16], the system named is UACC-257 melanoma. The settings on record: 10 µM unless noted.
Assay [17] concerns M14 melanoma. The settings on record: 10 µM unless noted.
Assay [18] concerns DU-145 prostate. The settings on record: 10 µM unless noted.
Assay [19] has as its system RXF 393 renal. The settings on record: 10 µM unless noted.

Each structure is given as a SMILES string. About 83,000 compounds went through this panel and 20% of them were active in at least one assay; those are over-represented in the sample as a whole.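 Assay: single dose, 48 h. Readout: percent growth (0 = no net growth; negative = cell death). Active: <10.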 Values without a mark were called inactive. The source made the active and inactive calls.

Turning to `O=C(COc1cccc(/C=C2\Cc3ccccc3C2=O)c1)c1ccc(Cl)cc1`, the growth in assay [1] was 96.1%; in assay [2] it was 105%; in assay [3], 131%; in assay [4], 98%; in assay [5], 117%; in assay [6] it was 86.6%. Moreover, the growth was 81.1% in assay [7]; 97.8% in [8]; 142% in assay [9]; 100% in assay [10]; 90% in [11]; 84.1% in assay [12]. Also, the growth in [13] is 117%; in [14] it was 124%; in assay [15], 95.6%; in assay [16], 96.4%; in assay [17], 105%.
For the molecule `CCCn1c(N)c(C(=O)CNc2ccc(I)cc2)c(=O)[nH]c1=O`, the growth is 89.8% in [1]; 62.7% in [2]; 62% in assay [3]; 54.9% in [4]; 28.6% in [5]; 95.4% in [6]. The growth is 50.9% in assay [7]; 47.1% in assay [8]; 75.5% in assay [9]; 57.3% in assay [18]; 43.5% in [10]; 80.7% in assay [11]. Besides, the growth was 67.5% in assay [12]; 46.1% in [13]; 54.2% in assay [14]; 57.5% in assay [15]; 72.1% in assay [16]; 56.2% in assay [17].
Consider `Oc1ccccc1/C=N/N1CCCCCC1`, for which the growth in [1] is 101%; in assay [2], 91.5%; in assay [3], 108%; in assay [4] it was 109%; in [5], 127%; in assay [6], 50.4%. Further, the growth is 104% in assay [7]; 110% in assay [8]; 122% in [9]; 108% in assay [18]; 96.1% in [12]; 101% in assay [19]. The growth in [13] is 99.9%; in assay [15] it was 113%; in assay [16], 129%; in assay [17], 118%.
For the molecule `Cc1ccc(-c2cc(-c3ccccc3)n(-c3ccccc3)n2)cc1`, the growth is 95.9% in [1]; 97.9% in [2]; 97.3% in assay [3]; -2.85% (active) in assay [4]; 104% in assay [5]; 108% in assay [6]. The growth in [7] was 79%; in assay [8], 92.9%; in assay [9], 112%; in assay [10] it was 81.2%; in assay [11] it was 87.6%; in assay [12], 112%. Also, the growth in [13] was 98.3%; in [14], 156%; in assay [15], 115%; in assay [16] it was 98.1%; in assay [17], 110%.
On to `COc1ccc2cc(-c3nc4ccccc4[nH]3)c(=O)oc2c1`, for which the growth in assay [1] is 93.1%; in assay [2], 97.5%; in assay [3] it was 96.3%; in assay [4], 93.9%; in assay [5] it was 101%; in assay [6] it was 80.3%. The growth was 88.7% in assay [7]; 98% in [8]; 119% in assay [9]; 114% in [18]; 96.8% in assay [10]; 103% in [11]. For the same molecule, the growth in assay [12] is 104%; in assay [13], 110%; in assay [14], 105%; in [15], 98.8%; in [16], 45.9%; in assay [17], 93.7%.
Consider `COc1cccc(C2=NN(C(C)=O)C(c3cc(OC)c(OC)c(OC)c3)C2)c1` (stereo not given), for which the growth in assay [1] is 52%; in assay [2], 90.1%; in assay [3], 77%; in assay [4], 31.5%; in assay [5] it was -0.923% (active); in assay [6], -0.613% (active). Moreover, the growth is -38% (active) in [7]; 30% in [8]; 22.2% in assay [9]; 9.66% (active) in assay [10]; 65.9% in assay [11]; 41.3% in assay [12]. Moreover, the growth in assay [13] is 38.6%; in assay [14], 193%; in assay [15], 7.59% (active); in assay [16], 48.3%; in assay [17], 16.8%.
As to `CC1Cc2ccccc2N1C(=O)c1ccc(C(=O)c2ccccc2)cc1` (stereo not given), the growth was 98.3% in [1]; 78.1% in [2]; 91.2% in assay [3]; 80.5% in assay [4]; 99.3% in assay [5]; 92% in [6]. Also, the growth in [7] was 77.3%; in assay [8], 86.7%; in assay [9], 97.1%; in assay [18], 79.7%; in [10], 85.6%; in assay [11] it was 73%. For the same molecule, the growth in assay [12] was 91.3%; in [13], 92.1%; in assay [14] it was 84%; in assay [15], 96.3%; in assay [16], 30.1%; in assay [17] it was 83.5%.
Turning to `NS(=O)(=O)N(c1cc(C(F)(F)F)cc(C(F)(F)F)c1)C1CCN(Cc2ccc(C(F)(F)F)cc2)CC1`, the growth was 9.79% (active) in [1]; 78.1% in [2]; 45.1% in assay [3]; 30.2% in assay [4]; 5.71% (active) in assay [5]; 7.48% (active) in assay [6]. In addition, the growth in assay [7] was -23.3% (active); in assay [8] it was 42.3%; in [9] it was -59.8% (active); in assay [18] it was 8.8% (active); in assay [10], 21%; in assay [11], 71.2%. Also, the growth in assay [12] is 19.1%; in assay [13] it was 38.5%; in assay [14], 49.8%; in assay [15], 0.806% (active); in assay [17], -0.587% (active).
In the case of `Cc1ccc(OCC(=O)Nc2ccc(Oc3ccccc3)cc2)c([N+](=O)[O-])n1`, the growth in [1] was 47%; in assay [2], 68.8%; in assay [3], 95%; in [4], 79.6%; in assay [5] it was 76.3%; in assay [6] it was 73.7%. Also, the growth in assay [7] is 33.2%; in assay [8], 66.3%; in assay [9], 94.5%; in assay [18], 90.4%; in assay [11], 87.7%; in assay [12], 85.4%. The growth in [19] was 66.1%; in assay [13], 86.5%; in [14] it was 89.5%; in assay [15] it was 78.3%; in assay [17], 74.7%.
